DAX1 inh-1: DAX1 (NR0B1) inhibition, primary screen; inhibition, % at 6.8 µM; AID 652010; hit rate 1.1% among 370,000; HEK293T StAR-luciferase reporter, SF-1/DAX-1 repression relief;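 active = inhibition above the mean over all tested compounds plus 3 SD, cut at about 3.6% in these data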;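 note: 0% = DAX-1 cells with DMSO and 100% = cells lacking DAX-1 with DMSO; higher inhibition means more luminescence from relief of DAX-1 repression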
ssDAF-12 act: activates DAF-12 receptor from parasite S. stercoralis. HEK293 ssDAF-12/GRIP1 lit1-tk-luc reporter, luminescence; % of 3 µM dafachronic acid response. activation, % at 6.8 µM. hit rate 1% among 370,000;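 active = activation above the mean over all tested compounds plus 3 SD, cut at about 0.9% in these data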;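 note: 0% = DMSO-only wells and 100% = 3 µM delta7-dafachronic acid wells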
hcDAF-12 act: H. contortus DAF-12 activation, primary screen; HEK293 hcDAF-12 lit1-tk-luc reporter, luminescence; 0% DMSO, 100% Δ7-dafachronic acid; activation, % at 6.8 µM; hit rate 1.4% among 370,000;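 active = activation above the mean of all tested compounds plus 3 SD, cut at about 5.5% in these data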;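 note: 100% = response to 3 µM Δ7-dafachronic acid high control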
DAX1 inh-2: inhibitors of human orphan nuclear receptor DAX1 (NR0B1); HEK293 Gal4-DAX1 luciferase reporter, luminescence; inhibition, % at 6.75 µM; hit rate 0.99% among 340,000;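 active = inhibition above the mean over all tested compounds plus 3 SD, cut at about 4.2% in these data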;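 note: 0% = DAX1-transfected cells with DMSO and 100% = empty-vector control cells with DMSO; inhibition shows as a rise in luminescence from relieved DAX1 repression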
Target sequence (P51843 207-470 limits assumed): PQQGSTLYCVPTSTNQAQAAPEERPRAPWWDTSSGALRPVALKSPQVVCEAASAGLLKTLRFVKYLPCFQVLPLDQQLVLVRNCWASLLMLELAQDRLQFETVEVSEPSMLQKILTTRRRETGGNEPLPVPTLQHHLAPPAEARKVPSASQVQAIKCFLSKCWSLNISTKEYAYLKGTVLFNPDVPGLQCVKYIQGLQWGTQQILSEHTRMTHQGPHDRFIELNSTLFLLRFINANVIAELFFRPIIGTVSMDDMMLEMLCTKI
hgDAF-12 ag: hgDAF-12 agonism, primary luciferase screen | HEK293 GAL4-hgDAF12 UAS-luciferase reporter, agonist luminescence; normalized to butyrate control | activation, % at 6.8 µM | hit rate 1.8% among 370,000 | AID 687014;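 active = activation above a cutoff set at the mean of all screened compounds plus 3 SD, cut at about 10% in these data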;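 note: 0% = DMSO wells and 100% = sodium butyrate wells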
GAA850 FXN act: frataxin GAA850 promoter activation; hit rate 0.56% among 360,000; AID 540364; HEK293 lucGAA850 FXN promoter luciferase reporter, 24 h; percent of 10 µM SAHA response; activation, % at 6 µM;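 active = activation above the average of all compounds screened plus 3 SD, cutoff fixed separately per campaign, cut at about 7.5% in these data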;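 note: 0% = DMSO wells and 100% = 10 µM SAHA wells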
Numbers without * were called inactive; x = not tested or not shown. Most compounds without a hit are left out; they make up all but 4.5% or so of the library.

SMILES | DAX1 inh-1 | ssDAF-12 act | hcDAF-12 act | DAX1 inh-2 | hgDAF-12 ag | GAA850 FXN act
COc1cc(C(=O)OCC(=O)N2CCCCC2C)ccc1OCc1c(C)noc1C (stereo unspecified) | 0 | -1 | -2 | 4.7* | 7 | 0
Cc1ccc(C)c(N2CCN(C(=O)CCc3nc(-c4ccccc4)no3)CC2)c1 | 1 | 0 | -1 | -1 | 6 | -1
Cc1ccc(C(=O)OCc2nc3ccccc3s2)o1 | 3 | 0 | 5.8* | 0 | 8 | 6
COc1ccc2c(c1)nc(-c1cccc(Br)c1)c(=O)n2C(c1ccccn1)c1nc2ccccc2[nH]1 (stereo unspecified) | 2 | 0.9* | 4 | x | 9 | x
C[C@H]1[C@H](N(C)C)CC[C@@]23CCCN2C(=O)CCC[C@@H]13 | x | -2 | -1 | x | -3 | x
O=C(Nc1nnc([C@H]2C[C@H](O)[C@@H](CO)O2)s1)Nc1ccccc1F | 1 | 0 | 2 | x | 4 | 4
COc1ccc(OC)c(CN2C(=O)CSCCC2(C)c2nnnn2C2CCCC2)c1 (stereo unspecified) | 0 | -1 | 4 | x | 2 | x
COC(=O)[C@@]12C[C@@H](CC(=O)NCCC(C)C)C(=O)N(CCc3ccc(OC)c(OC)c3)C1=CCC(C)(C)C2 | 4.4* | -1 | -2 | x | 0 | x
CC1C(O)=C(c2nc3ccccc3[nH]2)C(=N)N1c1ccccc1 (stereo unspecified) | 0 | -1 | 0 | 2 | 13* | 0
CC(=C/c1ccccc1)/C=N/n1c(-c2ccncc2)n[nH]c1=S | 0 | -2 | -2 | -1 | 1 | -6
COc1ccc(OC)c(S(=O)(=O)N2CCCCC2C(=O)N2CCCN(C)CC2)c1 (stereo unspecified) | -1 | -1 | -3 | x | 0 | x
CSc1ccc(/C=N/NC(=O)CNc2ccc3ccccc3c2)cc1 | -1 | 0 | 5 | 0 | 3 | 3
COc1cc(OC)cc(-c2noc(-c3csc([C@H]4C[C@H](O)[C@@H](CO)O4)n3)n2)c1 | 3 | 0 | 2 | x | 6 | 3
CCCCNC(=O)N(O)C1N(/N=C/c2ccco2)C(=S)SC1(C)C (stereo unspecified) | 0 | -2 | 1 | 0 | -2 | 0
FC(F)(F)C1=NNC(c2ccc3ccccc3c2)=NN1 | 1 | 0 | 1 | 0 | 12* | 0
Cc1ccc(C)c(-c2nc3cc(N)ccc3o2)c1 | -1 | -2 | -5 | -2 | -7 | -8
Cc1cc(C(=O)N/N=C/c2ccncc2)c(C)o1 | 0 | -1 | -1 | 4.8* | 1 | 3
Cc1ccc(C(=O)N/N=C/c2ccc3c(c2)OCO3)o1 | 1 | 1.0* | 5.9* | 2 | 8 | 7
COc1ccccc1CNC(=O)C1CCC(=O)N(CCCN2CCCC2=O)C1 (stereo unspecified) | 0 | -1 | 1 | 2 | -1 | 0
CCc1nnc(NC(=O)Nc2ccccc2OC)s1 | 1 | -2 | 3 | 2 | 4 | 3
COc1cccc(-c2ccc(=O)n(CC(=O)NCCN3CCOCC3)n2)c1 | 0 | 0.9* | 0 | 1 | 3 | 1
CCN(CC)C(=O)Oc1ccc2c(=O)c(-c3ccccc3)coc2c1 | 4.1* | 0 | 1 | 1 | 11* | 1
Cc1ccc(S(=O)(=O)NCCNc2ccccc2[N+](=O)[O-])cc1 | 1 | -2 | -1 | 4.3* | 0 | 1
Cc1nn(C(C)(C)C)c(C)c1/C=N/OC(=O)Nc1ccc(Cl)c(Cl)c1 | -1 | -3 | -7 | -7 | -13 | -13
Cc1ccc(-c2cn(-c3ccccc3F)c(=S)[nH]2)cc1 | 1 | 1 | 3 | 4.4* | 11* | 5
SMILES | DAX1 inh-1 | ssDAF-12 act | hcDAF-12 act | DAX1 inh-2 | hgDAF-12 ag | GAA850 FXN act
CCOC(=O)c1sc(NC(=O)c2ccc(CC)s2)nc1C | 2 | -1 | 0 | 0 | 6 | 2
COc1ccc2ccccc2c1CN1CCN(c2ncc(Cc3ccccc3)cn2)CC1 | 0 | -1 | 0 | x | -4 | x
O=C(COC(=O)c1ccco1)Nc1nc2ccc([N+](=O)[O-])cc2s1 | 0 | -1 | 0 | -1 | -1 | -2
Cn1cc(Cl)c(C(=O)N/N=C/c2ccc3c4c(cccc24)CC3)n1 | x | x | x | 1 | x | 8.0*
CCN(CC)C(=O)CC[C@H]1CC[C@]2(CCCN(C(=O)C(C)(C)C)C2)O1 | 1 | -1 | 0 | x | -3 | x
Clc1cccc(/C(Cc2nc3ccccc3[nH]2)=N\Nc2ccccc2)c1 | 1 | 1.0* | 1 | 0 | 3 | 6
CC1=C(C(=O)OC(C)C)C(c2c[nH]c3ccccc23)n2ncnc2N1 (stereo unspecified) | 0 | 1 | 5.7* | 1 | -1 | -2
Cc1cccc(C(=O)NCC(=O)NNC(=O)c2ccccc2O)c1 | 0 | 0 | 6.1* | 4 | 0 | 0
C=CCNC(=O)c1nn2cccnc2c1Cl | 2 | -1 | -1 | 1 | 0 | 2
CCOC(OCC)c1cc2ccccc2cn1 | 0 | 2.2* | 2 | 0 | 3 | 1
Cc1ccccc1-c1cc(=O)c2ccccc2o1 | 0 | -2 | -3 | 1 | 1 | 0
O=[N+]([O-])c1cccn2cc(-c3ccc(Br)cc3)nc12 | 2 | 0 | 4 | 0 | 4 | 7
c1ccc(SCCN2CCc3ccccc3C2)cc1 | 1 | 0 | 0 | -1 | 5 | 2
CC1=C(C(=O)Nc2ccccn2)C(c2ccc(Cl)cc2Cl)NC(=S)N1 (stereo unspecified) | 1 | -1 | 1 | 0 | 2 | 2
O=S1(=O)c2c(NCc3ccco3)cccc2Oc2ccccc2CN1Cc1cn(Cc2ccccc2C(F)(F)F)nn1 | -1 | -2 | -4 | x | -2 | x
N/C(=N\N=C\c1ccc([N+](=O)[O-])cc1)c1nonc1N | 1 | -1 | 2 | 0 | 11* | 6
CS(=O)(=O)c1ccc(C(=O)NC2CCCCC2)cc1 | 0 | -1 | 2 | -1 | 1 | 0
Cc1ccc(/C=N/Nc2ccccn2)s1 | 0 | 0 | 1 | 1 | 11* | 7
C/C(=N\OC(=O)c1ccc(Br)cc1)c1ccccn1 | 0 | 0.9* | 2 | 1 | 0 | 1
COc1cccc(-c2nc(-c3ccc(C(=O)O)cc3)no2)c1 | 2 | 1.0* | 3 | 2 | 9 | 5
CC1CCc2sc(C(=O)NCc3ccc(F)cc3)cc2C1 (stereo unspecified) | 0 | -1 | 0 | 0 | 1 | 0

Screens (PubChem BioAssay)
